# Bioassay records: PubChem BioAssay, National Center for Advancing Translational Sciences (NCATS)
# DRD3 agonist: activates the human D3 dopamine receptor | 410,000 tested, 0.58% active | D3R DiscoveRx beta-arrestin cells, luminescence, 90 min | P35462 | max activation, %; in the data active means max activation above about 30%; further: 0% is about no effect
#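 Agonist-mode cell screen: cells plated at 1500/well and incubated overnight at 37 °C, then exposed to library compounds for 90 min at 37 °C. Detection reagent was added for 30–60 min at room temperature, and luminescence was read.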
# DRD3 antagonist: blocks the human D3 dopamine receptor; AID 652054; D3R cells, DiscoveRx beta-arrestin luminescence, antagonist mode; active compounds read low; max response, negative = inhibition, %; 360,000 tested, 2.5% active; in the data active means max response below about -50%; further: on the % scale 0 is the no-effect control and ±100 the full control effect
#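 Cells expressing the human receptor were seeded at 1500 cells/well, incubated overnight at 37 degrees C in 5% CO2, then exposed to library compounds with dopamine controls for 90 minutes at 37 degrees C before luminescent detection.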
# D1 antag: blocks dopamine activation of the human D1 receptor | P21728 | AID 504652 | HEK293 TREx D1 cells, calcium flux, dopamine EC80; active compounds read low | 360,000 tested, 3.2% active | activity change, negative = inhibition, % at 10 µM; in the data active means activity change below about -30%; further: on the % scale 0 is the no-effect control and ±100 the full control effect
# Target sequence (P21728 whole entry, looked up): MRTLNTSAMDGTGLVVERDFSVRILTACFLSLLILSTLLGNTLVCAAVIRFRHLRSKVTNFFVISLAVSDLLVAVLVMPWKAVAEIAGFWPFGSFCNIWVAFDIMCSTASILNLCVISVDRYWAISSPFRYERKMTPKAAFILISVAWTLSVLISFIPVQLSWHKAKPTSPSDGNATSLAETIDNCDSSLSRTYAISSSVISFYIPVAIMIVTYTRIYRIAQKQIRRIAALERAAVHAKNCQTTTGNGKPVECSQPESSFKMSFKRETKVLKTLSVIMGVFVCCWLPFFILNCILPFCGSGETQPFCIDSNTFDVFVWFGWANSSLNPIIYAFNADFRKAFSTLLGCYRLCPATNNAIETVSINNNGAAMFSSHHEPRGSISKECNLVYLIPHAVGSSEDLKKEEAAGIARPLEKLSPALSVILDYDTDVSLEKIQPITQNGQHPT
#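 Inducible Hek293 Trex D1 cells (tetracycline, overnight, 30 C). Calcium dye 30–90 min RT. Antagonist mode: EC80 dopamine added after 180 s compound read.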
# D1 potentiator: potentiators of human D1 dopamine receptor. 360,000 tested, 0.036% active. AID 504651. P21728. potentiation, % at 10 µM. HEK293 TREx D1 cells, calcium flux, dopamine EC20 potentiation; in the data active means potentiation above about 30%; further: 0% is about no effect
# D1 ag: activates the human D1 dopamine receptor | P21728 | HEK293 T-REx D1 cells, calcium flux, agonist mode | activation, % at 2 µM | 360,000 tested, 1% active | AID 504660; in the data active means activation above about 30%; further: 0% is about no effect
#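 Agonism was scored from calcium flux recorded over 180 s (1 read/s) after pintool compound addition, following a 10-cycle baseline. Cells were inducible force-coupled HEK293 TREx D1, plated overnight at 30 C and loaded with no-wash calcium dye.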
# * = called active by the depositor; ? = inconclusive; . = no result given; ! = repeats disagree. An excerpt weighted towards active compounds, which were near 6% of everything screened.
SMILES,DRD3 agonist,DRD3 antagonist,D1 antag,D1 potentiator,D1 ag
Cn1c(=O)[nH]c2cc(-c3noc(-c4ccc(C#N)cc4)n3)ccc21,3,.,-8,0,2
O=C(Nc1ccccc1N1CCOCC1)c1ccccc1NS(=O)(=O)c1ccc(F)cc1,0,8,-87*,-8,2
CCCCNC(=O)CCC(=O)Nc1ccc2nc(N3CCOCC3)cc(C)c2c1,6,-15,5,-4,1
COc1cc(N=Nc2ccc3ccccc3c2)ccc1O,-2,-22,4,-3,5
COc1ccc(CNCc2cccc(Cl)c2)cc1,-14,-50*,-1,-8,14
CC(NC(=O)c1ccc(=O)oc1)c1ccccc1 (configuration not stated),-11,-4,-34*,-8,1
COC(/C=C/Nc1ccc(OC)cc1)=C(C#N)C#N,2,15,-10,-3,1
CCOC(=O)/C(=C\c1ccc(Cl)cc1)c1nc2sc(C)c(C)c2c(=O)[nH]1,1,-63*,20,-3,0
Cc1ccc(NC(=O)Cn2cc(S(=O)(=O)c3ccc(C)cc3)c(=O)c3cc4c(cc32)OCO4)cc1,3,.,2,3,5
Cc1ccc(OCC(=O)Nc2cccc(S(=O)(=O)NC3=NCCCCC3)c2)cc1C,-4,4,6,-1,10
CN1CCN(c2nc(-c3ccccc3)nc(-c3ccccc3)c2C#N)CC1,-3,-29,24,-1,2
CCOC(=O)C(=CNc1cc(OC)ccc1-n1cccc1)C(=O)OCC,51*,91,-20,0,7
Cc1cc(C)cc(NC(=O)CC(C)n2nc(C)cc2C)c1 (configuration not stated),8,.,-14,-6,8
CCOC(=O)CN[C@@H](C(=O)N1CC[C@H]1C(=O)NCc1ccc(/C(N)=N/O)cc1)C1CCCCC1,4,.,.,.,.
O=C(Nc1ccc(N2CCOCC2)cc1)C1CCCCN1S(=O)(=O)c1ccccc1 (configuration not stated),5,9,-32*,-3,5
CCc1ccccc1N1CCN(S(=O)(=O)c2ccc(F)c(C)c2)CC1,-3,-26,-37*,-2,7
COc1ccc(-c2cc3nc(C)c(CCC(=O)N4CCN(c5ccccc5F)CC4)c(C)n3n2)c(OC)c1,0,.,12,3,1
CCN(c1ccccc1)S(=O)(=O)c1ccc(OC)c(NC(=O)CNCCc2ccccc2)c1,-16,0,-33*,-13,22
COc1cccc(OC)c1OCC(O)CN1CCN(c2ccc(F)cc2)CC1 (configuration not stated),-15,-77*,3,-4,2
Cc1ccc(S(=O)(=O)Nc2ccccc2C(=O)Nc2nc(-c3ccc(F)cc3)cs2)cc1,20,32,-65*,-8,26
O=C(NCc1ccccc1F)C1CCCN1C(=O)NCc1ccccc1 (configuration not stated),4,10,-10,-3,1
CCOc1nc(Nc2ccc([N+](=O)[O-])cc2)nc(NC(C)(C)C)n1,9,-17,-4,-9,1
CC(=O)OCC(=O)[C@@]12N=C(C)O[C@@H]1C[C@H]1[C@@H]3CCC4=CC(=O)C=C[C@]4(C)[C@H]3[C@@H](O)C[C@@]12C,-2,.,.,.,.
Cc1ccc(S(=O)(=O)N2CCCOC2CNC(=O)C(=O)NCCc2c[nH]c3ccccc23)cc1 (configuration not stated),4,9,-36*,-13,1
COC(=O)c1ccc(C(=O)OC)c(NC(=O)c2c(-c3ccccc3)c(-c3ccccc3)nn(C)c2=O)c1,8,.,14,3,0
SMILES,DRD3 agonist,DRD3 antagonist,D1 antag,D1 potentiator,D1 ag
C=CCN1CCc2c(cc(O)c(O)c2Br)[C@@H](c2ccccc2)C1,83*,3,.,.,.
Cc1cc(C(=O)COC(=O)c2ccc[nH]c2=O)c(C)n1-c1ccccc1F,0,-1,1,-10,2
CSc1ccc(C(=O)C2CCCN(C(=O)c3cccnc3SC)C2)cc1 (configuration not stated),11,54,-32*,2,10
C#CCOCCOCCOCCNc1nc(N2CCOCC2)nc(N2CCN(C(=O)CCCCCCCCCCNC(=O)[C@@H](CCC(=O)O)n3cc(CCCCCN)nn3)CC2)n1,-11,18,-8,-4,6
Cc1ccc(Cl)c(OCCN2CCCC(C)C2)c1 (configuration not stated),-8,-68*,-71*,-4,6
COC(=O)c1ccccc1NC1=C/C(=N\S(=O)(=O)c2ccc(C(=O)O)cc2)c2ccccc2C1=O,-25,-99*,-5,.,2
CC(C)(c1ccccc1)c1ccc(OCC(O)CNC2CCN(Cc3ccccc3)CC2)cc1 (configuration not stated),-15,?,20,4,67*
